In PubChem BioAssay AID1159580 (chemical genetic matrix, 2015):
Out of some 5,500 compounds screened, about 2,000 (36%) were called active. Another 18% or so got no clear call; they are omitted. No stated cut-off is given here; in the data, active means normalized growth mostly below about 0.91 (no sharp cut-off); inconclusive means no clear call, values can overlap the other calls; inactive means mostly above about 0.92. The list shows a part of the results.

Test: chemical genetic growth profiling, strain panel (AID 1159580);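 further: tested at 20 µM; growth read once vehicle control cultures reached saturation at 30 °C; 1 = growth at the plate median or of vehicle wells; lower values mean less growth of the strain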
Details: S. cerevisiae deletion strains, growth OD
[1] = locus YAL021C, strain ccr4, active compounds read low
[2] = locus YAL026C, strain drs2, active compounds read low
[3] = locus YAL030W, strain snc1, active compounds read low
[4] = locus YBL061C, strain skt5, active compounds read low
[5] = locus YBR009C, strain hhf1, active compounds read low
[6] = locus YBR023C, strain chs3, active compounds read low
[7] = locus YBR171W, strain sec66, active compounds read low
[8] = locus YBR231C, strain swc5, active compounds read low
[9] = locus YBR279W, strain paf1, active compounds read low
[10] = locus YCL011C, strain gbp2, active compounds read low
[11] = locus YCL016C, strain dcc1, active compounds read low
[12] = locus YCL061C, strain MRC1, active compounds read low
[13] = locus YCL069W, strain vba3, active compounds read low
[14] = locus YCR088W, strain abp1, active compounds read low
[15] = locus YDL005C, strain med2, active compounds read low
[16] = locus YDL040C, strain nat1, active compounds read low
[17] = locus YDR001C, strain nth1, active compounds read low
[18] = locus YDR069C, strain doa4, active compounds read low
[19] = locus YDR137W, strain rgp1, active compounds read low
[20] = locus YDR159W, strain sac3, active compounds read low
[21] = locus YDR297W, strain sur2, active compounds read low
[22] = locus YDR334W, strain swr1, active compounds read low
[23] = locus YDR335W, strain msn5, active compounds read low
[24] = locus YDR392W, strain spt3, active compounds read low
[25] = locus YEL003W, strain gim4, active compounds read low
[26] = locus YEL037C, strain rad23, active compounds read low
[27] = locus YEL061C, strain CIN8 (second series), active compounds read low
[28] = locus YER015W, strain faa2, active compounds read low
[29] = locus YER016W, strain bim1, active compounds read low
[30] = locus YER111C, strain swi4, active compounds read low
[31] = locus YER155C, strain BEM2 (second series), active compounds read low
[32] = locus YFR010W, strain ubp6, active compounds read low
[33] = locus YGL167C, strain pmr1, active compounds read low
[34] = locus YGL173C, strain kem1, active compounds read low
[35] = locus YGL227W, strain vid30, active compounds read low
[36] = locus YGL240W, strain doc1, active compounds read low
[37] = locus YGL253W, strain hxk2, active compounds read low
[38] = locus YHR013C, strain ard1, active compounds read low
[39] = locus YHR027C, strain rpn1, active compounds read low
[40] = locus YHR030C, strain SLT2, active compounds read low
[41] = locus YHR079C, strain IRE1, active compounds read low
[42] = locus YHR142W, strain chs7, active compounds read low
[43] = locus YJL092W, strain hpr5, active compounds read low
[44] = locus YJL095W, strain BCK1 (second series), active compounds read low
[45] = locus YJL095W, strain BCK1, active compounds read low
[46] = locus YJL115W, strain asf1, active compounds read low
[47] = locus YJL129C, strain trk1, active compounds read low
[48] = locus YJL154C, strain vps35, active compounds read low
[49] = locus YJL164C, strain tpk1, active compounds read low
[50] = locus YJL166W, strain qcr8, active compounds read low
[51] = locus YJR066W, strain TOR1, active compounds read low
[52] = locus YKL160W, strain elf1, active compounds read low
[53] = locus YKR026C, strain gcn3, active compounds read low
[54] = locus YKR091W, strain srl3, active compounds read low
[55] = locus YLL001W, strain dnm1, active compounds read low
[56] = locus YLL026W, active compounds read low
[57] = locus YLL041C, strain sdh2, active compounds read low
[58] = locus YLR027C, strain aat2, active compounds read low
[59] = locus YLR113W, strain HOG1, active compounds read low
[60] = locus YLR221C, strain rsa3, active compounds read low
[61] = locus YLR258W, strain gsy2, active compounds read low
[62] = locus YLR262C, strain YPT6 (second series), active compounds read low
[63] = locus YLR320W, strain mms22, active compounds read low
[64] = locus YLR342W, strain FKS1, active compounds read low
[65] = locus YLR357W, strain rsc2, active compounds read low
[66] = locus YLR370C, strain arc18, active compounds read low
[67] = locus YLR384C, strain iki3, active compounds read low
[68] = locus YML120C, strain ndi1, active compounds read low
[69] = locus YMR058W, strain fet3, active compounds read low
[70] = locus YMR125W, strain sto1, active compounds read low
[71] = locus YMR129W, active compounds read low
[72] = locus YMR205C, strain PFK2, active compounds read low
[73] = locus YMR231W, strain pep5, active compounds read low
[74] = locus YNL071W, strain lat1, active compounds read low
[75] = locus YNL183C, strain NPR1, active compounds read low
[76] = locus YNL209W, strain ssb2, active compounds read low
[77] = locus YNL248C, strain rpa49, active compounds read low
[78] = locus YNL322C, strain KRE1 (second series), active compounds read low
[79] = locus YNR049C, strain mso1, active compounds read low
[80] = locus YOR001W, strain rrp6, active compounds read low
[81] = locus YOR070C, strain gyp1, active compounds read low
[82] = locus YOR080W, strain dia2, active compounds read low
[83] = locus YOR083W, strain WHI5, active compounds read low
[84] = locus YOR106W, strain vam3, active compounds read low
[85] = locus YOR231W, strain MKK1, active compounds read low
[86] = locus YOR265W, strain rbl2, active compounds read low
[87] = locus YOR270C, strain vph1, active compounds read low
[88] = locus YOR290C, strain snf2, active compounds read low
[89] = locus YPL051W, strain arl3, active compounds read low
[90] = locus YPL078C, strain atp4, active compounds read low
[91] = locus YPL106C, strain sse1, active compounds read low
[92] = locus YPL240C, strain hsp82, active compounds read low
[93] = locus YPL256C, strain CLN2, active compounds read low
[94] = locus YJL187C, strain SWE1, active compounds read low

Measured: normalized growth

C=CCSC[C@@H](N)C(=O)O
inactive: [1] 0.993 | [2] 0.986 | [3] 1.01 | [4] 0.996 | [5] 1 | [6] 0.987 | [7] 0.984 | [8] 1 | [9] 1 | [10] 0.982 | [11] 0.998 | [12] 0.981 | [13] 0.99 | [14] 0.994 | [15] 0.988 | [16] 1.01 | [17] 0.986 | [18] 0.994 | [19] 1.01 | [20] 0.991 | locus YDR195W, strain ref2 0.985 | [21] 1 | [22] 0.987 | [23] 0.997 | [24] 0.996 | [25] 0.996 | [26] 1.01 | [27] 0.999 | [28] 0.992 | [29] 1.01 | [30] 1.01 | [31] 1.03 | [32] 0.986 | [33] 0.992 | [34] 0.999 | [35] 0.986 | [36] 1 | [37] 0.993 | [38] 1 | [39] 1.01 | [40] 0.943 | [41] 0.96 | [42] 0.978 | [43] 0.989 | [44] 1.01 | [45] 0.936 | [46] 0.989 | [47] 0.992 | [48] 0.982 | [49] 1 | [50] 1 | [51] 0.901 | [52] 0.985 | [53] 0.986 | [54] 1.01 | [55] 0.987 | [56] 0.993 | [57] 0.985 | [58] 0.993 | [59] 0.973 | [60] 0.994 | [61] 0.99 | [62] 0.995 | [63] 1.01 | [64] 1.02 | [65] 1.01 | [66] 0.999 | [67] 0.993 | [68] 0.986 | [69] 0.992 | [70] 0.986 | [71] 0.985 | [72] 1 | [73] 0.998 | [74] 1 | [75] 0.914 | [76] 0.991 | [77] 0.995 | [78] 1 | [79] 0.997 | [80] 0.997 | [81] 0.992 | [82] 1 | [83] 1.02 | [84] 1 | [85] 0.968 | [86] 0.996 | [87] 1 | [88] 0.993 | [89] 0.998 | [90] 0.999 | [91] 0.986 | [92] 0.999 | [93] 0.948

C=CCSSSCC=C
inactive: [1] 0.962 | [2] 0.97 | [3] 0.989 | [4] 1 | [5] 0.957 | [6] 0.986 | [7] 0.994 | [8] 0.974 | [9] 0.991 | [10] 0.984 | [11] 1 | [12] 0.98 | [13] 0.973 | [14] 0.984 | [15] 0.97 | [16] 0.987 | [17] 0.988 | [18] 0.965 | [19] 0.984 | [20] 0.937 | locus YDR195W, strain ref2 0.944 | [21] 0.989 | [22] 0.966 | [23] 0.986 | [24] 0.782 | [25] 0.98 | [26] 0.958 | [27] 0.979 | [28] 0.976 | [29] 0.992 | [30] 0.991 | [32] 0.956 | [33] 0.983 | [34] 0.988 | [35] 0.995 | [36] 0.944 | [37] 0.987 | [38] 0.937 | [39] 1 | [42] 0.981 | [43] 0.966 | [44] 0.991 | [46] 0.975 | [47] 0.958 | [48] 0.979 | [49] 0.974 | [50] 0.976 | [94] 0.984 | [52] 0.995 | [53] 0.978 | [54] 0.983 | [55] 0.994 | [56] 0.991 | [57] 0.982 | [58] 0.972 | [60] 0.992 | [61] 0.999 | [62] 0.995 | [63] 0.967 | [64] 0.98 | [65] 0.891 | [66] 0.978 | [67] 1.01 | [68] 0.974 | [69] 0.975 | [70] 0.946 | [71] 0.98 | [72] 0.967 | [73] 0.978 | [76] 0.992 | [78] 0.974 | [79] 0.98 | [80] 0.96 | [81] 0.992 | [82] 0.972 | [83] 1 | [84] 0.949 | [86] 0.984 | [87] 0.941 | [88] 0.964 | [89] 0.979 | [90] 0.988 | [91] 0.976 | [92] 0.995
active: [31] 0.765 | [74] 0.847 | [77] 0.877

C=CCSCC=C
inactive: [1] 0.972 | [2] 0.971 | [3] 0.962 | [4] 0.979 | [5] 0.981 | [6] 0.987 | [7] 0.965 | [8] 1.03 | [9] 0.992 | [10] 0.966 | [11] 0.975 | [12] 0.972 | [13] 0.98 | [14] 0.99 | [15] 0.985 | [16] 0.993 | [17] 0.96 | [18] 0.947 | [19] 0.971 | [20] 0.991 | locus YDR195W, strain ref2 0.961 | [21] 0.982 | [22] 0.935 | [23] 0.987 | [24] 0.916 | [25] 0.986 | [26] 0.972 | [27] 0.982 | [28] 0.958 | [29] 0.991 | [30] 0.966 | [31] 0.974 | [32] 0.953 | [33] 0.971 | [34] 0.941 | [35] 0.986 | [36] 0.981 | [37] 0.967 | [38] 0.957 | [39] 0.96 | [40] 1.03 | [41] 1.03 | [42] 0.934 | [43] 0.961 | [44] 0.996 | [45] 1.03 | [46] 0.938 | [47] 0.95 | [48] 0.978 | [49] 0.981 | [50] 0.977 | [94] 0.986 | [51] 0.931 | [52] 1 | [53] 0.989 | [54] 0.983 | [55] 0.966 | [56] 0.974 | [57] 0.975 | [58] 0.953 | [59] 1.02 | [60] 0.973 | [61] 0.989 | [62] 0.983 | [63] 0.995 | [64] 0.983 | [65] 0.963 | [66] 0.977 | [67] 0.99 | [68] 0.973 | [69] 0.97 | [70] 0.966 | [71] 0.979 | [72] 0.969 | [73] 0.98 | [74] 0.991 | [75] 0.94 | [76] 0.985 | [77] 0.98 | [78] 0.955 | [79] 0.964 | [80] 0.992 | [81] 0.976 | [82] 0.974 | [83] 0.989 | [84] 0.977 | [85] 1.02 | [86] 1.01 | [87] 0.945 | [88] 0.903 | [89] 0.991 | [90] 0.988 | [91] 0.943 | [92] 0.974 | [93] 1.03
